Experimental data published in PubChem BioAssay (EPA / NIEHS).
Results filed as inconclusive are left out. The source made the active and inactive calls. The calls were made as follows: active = hit-call score of the fitted dose curve at least 0.9, where 1 is the maximum; inconclusive = response in the unintended direction; inactive = score below 0.9.

Test system: 5-hydroxytryptamine receptor 2C (pig)
Test: NVS_GPCR_p5HT2C: NovaScreen (NVS) G Protein-Coupled Receptor Assay for pig Serotonin, 5-Hydroxytryptamine Receptor 2C (5HT2C) (AID 2283288)
Experimental: NVS_GPCR_p5HT2C is a biochemical, single-readout assay that uses extracted gene-proteins from Pig choroid plexus membranes in a tissue-based cell-free assay. Measurements were taken 1 hour after chemical dosing in a 48-well plate.NVS_GPCR_p5HT2C is one of one assay component(s) measured or calculated from the NVS_GPCR_p5HT2C assay. It is designed to make measurements of radioligand binding, a form of binding reporter, as detected with scintillation counting signals by Filter-based radiodetection technology.Data from the assay component NVS_GPCR_p5HT2C was analyzed into 1 assay endpoint. This assay endpoint, NVS_GPCR_p5HT2C, was analyzed in the positive analysis fitting direction relative to DMSO as the negative control and baseline of activity. Using a type of binding reporter, loss-of-signal activity can be used to understand changes in the binding as they relate to the gene HTR2C. Furthermore, this assay endpoint can be referred to as a primary readout, because the performed assay has only produced 1 assay endpoint. To generalize the intended target to other relatable targets, this assay endpoint is annotated to the gpcr intended target family, where the subfamily is rhodopsin-like receptor. […]

SMILES	AC50
CCC(=O)C(CC(C)N(C)C)(c1ccccc1)c1ccccc1 (configuration not stated)	1.91 µM (active)
CCOC(=O)Nc1cccc(OC(=O)Nc2ccccc2)c1	20.3 µM (active)
